# FBPA Giardia inh: qHTS Assay for Inhibitors of Fructose-1,6-bisphosphate Aldolase from Giardia Lamblia | Potency, µM (highest dose often 59.6 µM), usual class: inhibitors | 290,000 tested, 0.71% active | AID 2451, 2010 | purified Giardia FBPA | A8B2U2; further: nearly all actives have a fitted effect of over 55% in size
# Target sequence (A8B2U2 whole entry, looked up): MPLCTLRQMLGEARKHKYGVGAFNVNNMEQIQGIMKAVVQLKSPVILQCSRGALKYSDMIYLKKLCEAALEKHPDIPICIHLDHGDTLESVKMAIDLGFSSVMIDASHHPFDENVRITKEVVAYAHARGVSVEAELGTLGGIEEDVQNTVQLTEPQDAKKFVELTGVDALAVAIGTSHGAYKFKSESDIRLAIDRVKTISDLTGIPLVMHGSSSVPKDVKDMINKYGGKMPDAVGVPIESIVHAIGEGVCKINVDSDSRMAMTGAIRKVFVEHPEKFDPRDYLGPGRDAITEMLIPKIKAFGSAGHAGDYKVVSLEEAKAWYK
#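 40 nM FBPA preincubated 10 min at RT with compound (up to 57.5 uM final), then substrate plus GAPDH/TPI/NAD/arsenate coupling and diaphorase/resazurin added. Fluorescence read after 20 min at RT, 525/598 nm.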
# HCMV inh: qHTS Assay for inhibitors of the human cytomegalovirus (HCMV). HFF cells, HCMV-luciferase reporter, 72 h; stronger effect = lower value. activity change, negative = inhibition, % at 57.5 µM. 410,000 tested, 4.5% active. AID 1259415, 2018; in the data active means activity change below about -60%; inconclusive means no clear call, values can overlap the other calls; inactive means above about -39%
#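 Screen run at 2 compound doses on HFFs infected with reporter HCMV, MOI 1 PFU/cell. Luciferase activity from cell lysates at 72 h post infection gave inhibition relative to buffer-only and Salinomycin wells.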
# Pf growth 48h: Primary qHTS for delayed death inhibitors of the malarial parasite plastid, 48 hour incubation. P. falciparum luciferase growth in erythrocytes, 48 h. Potency, µM (titrated, usually from 28.7 µM), most hits filed as inhibitors. 310,000 tested, 5.9% active
#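 Here the parasites carry a stable luciferase gene and grow inside erythrocytes in Albumax-based RPMI medium with compound for one erythrocytic cycle. Activity is scored as loss of luminescent signal.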
# Pf growth 96h: Primary qHTS for delayed death inhibitors of the malarial parasite plastid, 96 hour incubation; P. falciparum luciferase reporter growth, 96 h; Potency, µM (highest dose often 28.7 µM), usual class: inhibitors; 320,000 tested, 6.9% active; AID 504834, 2011
#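 Plates of compound plus infected erythrocytes (2% hematocrit, 0.05% parasitemia final) incubate 96 hours, 37 C, 5% CO2. Detection reagent added; reduced luminescence from the parasites' luciferase reporter flags inhibition.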
# Sm TGR block: qHTS Assay for the Inhibitors of Schistosoma Mansoni Peroxiredoxins. AID 485364, 2010. Potency, µM (titrated, usually from 114 µM), actives largely listed as inhibitors. purified TGR, DTNB reduction, TNB absorbance 405 nm. 360,000 tested, 3% active; further: nearly all actives have a fitted effect of over 60% in size
#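 Kinetic colorimetric format: TGR-catalysed, NADPH-driven DTNB reduction monitored via TNB absorbance. Enzyme dispensed at 20 nM; compound exposure 15 min at room temperature before reaction start.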
# A number is an active result; . = inactive; ? = inconclusive; / = no result shown; + = active, no number. Compounds with a hit are over-represented: about 14% of the library has one in this group of screens. Unless noted, the call rests on the fitted dose curve; in most records, active means well fitted curve in the direction sought with a large enough effect; inconclusive means small, poorly fitted or top-dose-only effect, or another doubt; inactive means no such curve, though single readings can be large; an effect the other way counts as inactive or inconclusive.
SMILES,FBPA Giardia inh,HCMV inh,Pf growth 48h,Pf growth 96h,Sm TGR block
Cc1cccc(NC(=O)/C(C#N)=C/c2ccccc2Cl)n1,.,?,.,.,.
COc1ccc(-n2c(=O)c(-c3cn(C)c4ccccc34)nc3cncnc32)cc1,.,/,/,/,/
COC(=O)COc1ccc2c(c1)O/C(=C\c1cccc([N+](=O)[O-])c1)C2=O,.,.,.,.,.
Cc1cc(NC(=O)CN2C(=O)CC(c3ccco3)Sc3ccccc32)no1 (stereo not drawn),.,/,?,12µM,16µM
Cc1cc(C)c(OCCNCc2ccccc2)c(C)c1,?,.,.,.,.
COc1ccc(-n2c(N)c(-c3nc4ccccc4n3C)sc2=S)cc1,.,.,0.93µM,.,.
Cc1c(/C=N/NC(=O)CNc2ccccc2)c2ccccn2c1C(=O)c1ccc(Cl)cc1,.,.,3.3µM,3.3µM,.
Cc1ccc2nc(/C(C#N)=C/c3ccccc3C(=O)O)[nH]c2c1,.,.,2.1µM,?,.
Cc1cccc(NC(=O)/C(C#N)=C/c2ccccc2O)n1,.,.,.,.,89µM
CC(C)CC1C(=O)N(Cc2cn(CCC3OCCCO3)nn2)CCS(=O)(=O)N1Cc1ccc(-c2ccc(Cl)nc2)cc1 (stereo not drawn),/,.,/,/,/
COc1ccc(C(=O)Nc2nnc(SCC(=O)NC3CC3)s2)cc1,.,.,.,?,.
Cc1cc(C)c(NC(=O)COC(=O)Cn2nc(-c3ccccc3)oc2=O)c(C)c1,/,.,/,/,/
COc1ccc(S(=O)(=O)NCC(c2ccco2)S(=O)(=O)c2cccs2)cc1OC (stereo not drawn),/,.,/,/,0.28µM
Cc1c(C(=O)N2CCOCC2)sc(NC(=O)CCl)c1C#N,.,?,2.1µM,.,40µM
CCOC(=O)c1c(C)n(C)c2ccc(OC(C)=O)cc12,.,.,.,?,.
O=C1/C(=C\c2ccccc2)C2OCC=C3CN4CCC56c7ccccc7N1C5C2C3CC46 (stereo not drawn),.,.,2.3µM,2.6µM,.
Cc1ccc(C)c(N2CCN(C(=O)CCS(=O)(=O)c3ccc4c(c3)NC(=O)C(C)S4)CC2)c1 (stereo not drawn),/,+,?,.,.
C=CCn1c(=O)c2c(nc(-n3nc(C)cc3C)n2C)n(C)c1=O,.,.,10µM,.,.
CC[C@@]1(c2ccccc2C)C(=O)N(C(=O)OC)N1C(=O)OC,.,.,.,?,6.31µM
CCCC1CCc2c(sc(NC(=O)OCC)c2C#N)C1 (stereo not drawn),.,.,.,11.7µM,.
CS(=O)(=O)c1nc(S(=O)(=O)c2ccc(Cl)cc2)c(N2CCOCC2)s1,/,?,?,?,.
Cc1ccccc1NC(=O)N[C@H]1CC[C@@]23CCCN2C(=O)CCC[C@H]3[C@H]1C,/,.,/,/,/
CN(C)C(CNC(=O)C1CC(=O)N(c2cccc(C(F)(F)F)c2)C1)c1ccccc1 (stereo not drawn),/,.,/,/,/
Cc1nc2nc(SCC(=O)c3ccc([N+](=O)[O-])cc3)[nH]c2cc1Br,.,.,?,?,.
Oc1cc(OCc2ccccc2)ccc1-c1[nH]ncc1-c1ccccc1,.,?,?,?,.
SMILES,FBPA Giardia inh,HCMV inh,Pf growth 48h,Pf growth 96h,Sm TGR block
Cc1cc(SCc2ccc(C(F)(F)F)cc2)nc(=O)[nH]1,/,+,.,.,.
COc1ccc2[nH]cc(CCn3ccc(O)c(C/C=C/c4ccccc4)c3=O)c2c1,.,.,9.3µM,?,.
CC(C)(C)c1ccc(C(=O)N2[C@H](COCc3ccccc3)C=CS2(=O)=O)cc1,/,.,/,/,/
Cc1ccc(CNC(=O)[C@H]2C[C@@H]2[C@H](NP(=O)(c2ccccc2)c2ccccc2)c2ccccc2)c(F)c1F,.,/,/,/,/
CC(C)(C)NC(=S)N1CCC(C(=O)c2ccc(Cl)cc2)CC1,.,.,.,3.3µM,?
CCOc1ccc2nc(NC(=O)C3CCN(c4cnccn4)CC3)sc2c1,.,.,9.3µM,.,.
O=c1nc2n(c3ccc([N+](=O)[O-])cc13)CCCCC2,.,.,.,?,.
O=C1NC[C@@H](CCCCN2C[C@H](Cc3ccc(O)cc3)N(CCc3ccc(O)cc3)C(=O)C2=O)N(CCc2ccc(O)cc2)C1=O,/,.,/,/,/
Cn1c(SCC(=O)N(C2CCCCC2)C2CCCCC2)nnc1-c1cccs1,.,.,11.7µM,/,.
CN(C)c1ccc(/C=C2\C(=O)NC(=O)N(Cc3ccc(F)cc3)C2=O)cc1,.,.,.,.,0.79µM
O=C1c2ccccc2NC(c2ccc(-c3cccc([N+](=O)[O-])c3)o2)N1O (stereo not drawn),?,-79,?,?,?
O=C(NCCN1CCN(Cc2ccccc2)CC1)C1c2ccccc2C(=O)N2CCc3ccccc3C12 (stereo not drawn),.,.,?,.,.
O=C(NC1CC1)c1cccc(NC(=O)C2CCCCC2)c1,/,.,/,/,/
CC(=O)Nc1ccc(NC(=O)C(=O)NCC(c2ccco2)N2CCc3ccccc32)cc1 (stereo not drawn),/,.,13µM,10µM,.
Cc1cc(C)c(S(=O)(=O)N2CCN(c3ccc([N+](=O)[O-])c(NCc4ccco4)c3)CC2)c(C)c1,.,?,?,3.7µM,.
COc1cc(OC)c(NC(=O)N2CCc3cc(S(=O)(=O)N4CCC(C)CC4)ccc32)cc1Cl,/,?,/,/,.
CNC(=O)COC(=O)c1ccc(NC(=O)CC#N)cc1,.,-101,.,/,.
Cc1cccc(NC(=O)Nc2ccc(C#N)cc2)n1,.,-84,.,?,.
COc1cc(/C=C2\C(=N)N3N=CSC3=NC2=O)ccc1OS(=O)(=O)c1ccccc1[N+](=O)[O-],.,.,.,4.1µM,.
COc1ccc(NCC(=O)Nc2cccc(C(F)(F)F)c2)cc1S(=O)(=O)N1CCOCC1,/,.,/,/,/
COCCCn1c(-c2ccco2)nc2ccccc2c1=O,.,.,.,/,.
Cc1ccc(Nc2c([N+](=O)[O-])c(=O)n(C)c3ccccc23)cc1C,.,.,?,?,.
N#C/C(=N\O)c1nc2ccccc2[nH]1,.,.,.,.,.
O=C1CC2OCC=C3CN4CC[C@@]56c7ccccc7N1C5C2C3CC46 (stereo partly drawn),.,/,/,/,/
CN(CC(=O)Nc1cccc(S(=O)(=O)NC2=NCCC2)c1)Cc1cccc(F)c1,/,.,.,?,.
O=C1CCCN1CCC1CCN(C2CC(=O)N(c3ccc(Cl)cc3)C2=O)CC1 (stereo not drawn),.,.,.,.,18µM
